{
  "source": "paper PMC7862700",
  "about": "“An all-to-all approach to the identification of sequence-specific readers for epigenetic DNA modifications on cytosine”",
  "data": [
    {"biological_target": "T1, FLI1 (Homo sapiens, UniProt Q01543 1-452)", "T1 sequence": "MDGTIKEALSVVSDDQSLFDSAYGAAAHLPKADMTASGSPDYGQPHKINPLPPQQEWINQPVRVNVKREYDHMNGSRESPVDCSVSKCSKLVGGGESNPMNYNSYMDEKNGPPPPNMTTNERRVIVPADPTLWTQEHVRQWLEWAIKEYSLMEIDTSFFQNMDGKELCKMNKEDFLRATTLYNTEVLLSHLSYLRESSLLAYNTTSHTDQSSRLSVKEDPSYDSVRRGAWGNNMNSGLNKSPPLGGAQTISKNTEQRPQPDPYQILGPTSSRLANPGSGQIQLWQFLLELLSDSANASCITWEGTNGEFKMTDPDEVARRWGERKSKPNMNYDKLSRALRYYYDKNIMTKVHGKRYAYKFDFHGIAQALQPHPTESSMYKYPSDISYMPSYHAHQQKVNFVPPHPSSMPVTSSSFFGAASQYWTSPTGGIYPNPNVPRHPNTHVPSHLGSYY", "experiment": "DAPPL (digital affinity profiling via proximity ligation, sequencing); 10 mM Tris-HCl pH 7.5, 50 mM NaCl, 1 mM DTT, 4% glycerol, room temperature, 30 min; GST-TFs on glutathione beads, 16-mer random dsDNA library, 0.1% formaldehyde crosslink after washing; high values mean tight binding", "conditions": "protein: recombinant; tags: N-terminal GST; dsDNA, one strand shown", "how_it_was_run": "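GST fusions of human transcription factors were expressed in yeast and captured with glutathione beads. Once given DNA barcodes and pooled alongside a tag-only sample, they were incubated for 30 min at room temperature with 200 nmole of a random double-stranded 16-mer DNA library in Tris/NaCl/DTT/glycerol buffer, then washed, crosslinked (0.1% formaldehyde), proximity-ligated, PCR-amplified and sequenced on an Illumina NextSeq500. The binding signal of each hexamer is its read frequency for a factor divided by its frequency for the tag-only sample.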", "values": [
      {"sequence": "TACCGC", "binding signal": "1.16 fold enrichment (6-mer frequency, TF over GST control)"},
      {"sequence": "TGCATA", "binding signal": "1.08 fold enrichment (6-mer frequency, TF over GST control)"},
      {"sequence": "AAGTCA", "binding signal": "1.18 fold enrichment (6-mer frequency, TF over GST control)"},
      {"sequence": "CGCTCA", "binding signal": "1.13 fold enrichment (6-mer frequency, TF over GST control)"},
      {"sequence": "TCACCC", "binding signal": "1.23 fold enrichment (6-mer frequency, TF over GST control)"},
      {"sequence": "CTCAGT", "binding signal": "1.16 fold enrichment (6-mer frequency, TF over GST control)"},
      {"sequence": "CCTCGG", "binding signal": "1.2 fold enrichment (6-mer frequency, TF over GST control)"},
      {"sequence": "TGATGT", "binding signal": "1.31 fold enrichment (6-mer frequency, TF over GST control)"},
      {"sequence": "TCCGTT", "binding signal": "1.44 fold enrichment (6-mer frequency, TF over GST control)"},
      {"sequence": "CGGTTT", "binding signal": "1.26 fold enrichment (6-mer frequency, TF over GST control)"},
      {"sequence": "CTACGT", "binding signal": "1.29 fold enrichment (6-mer frequency, TF over GST control)"},
      {"sequence": "TCACAT", "binding signal": "1.23 fold enrichment (6-mer frequency, TF over GST control)"},
      {"sequence": "TCAATG", "binding signal": "1.08 fold enrichment (6-mer frequency, TF over GST control)"},
      {"sequence": "ACCACT", "binding signal": "1.28 fold enrichment (6-mer frequency, TF over GST control)"},
      {"sequence": "TTGTTG", "binding signal": "1.03 fold enrichment (6-mer frequency, TF over GST control)"},
      {"sequence": "GGCATT", "binding signal": "1.08 fold enrichment (6-mer frequency, TF over GST control)"},
      {"sequence": "CCTAGA", "binding signal": "1.04 fold enrichment (6-mer frequency, TF over GST control)"},
      {"sequence": "ACCTTG", "binding signal": "1.27 fold enrichment (6-mer frequency, TF over GST control)"},
      {"sequence": "AACGGC", "binding signal": "1.08 fold enrichment (6-mer frequency, TF over GST control)"},
      {"sequence": "TCATGC", "binding signal": "1.17 fold enrichment (6-mer frequency, TF over GST control)"},
      {"sequence": "AAACGG", "binding signal": "1.17 fold enrichment (6-mer frequency, TF over GST control)"},
      {"sequence": "CCTGTA", "binding signal": "1.31 fold enrichment (6-mer frequency, TF over GST control)"},
      {"sequence": "TACAGG", "binding signal": "1.32 fold enrichment (6-mer frequency, TF over GST control)"},
      {"sequence": "ACCGCC", "binding signal": "1.38 fold enrichment (6-mer frequency, TF over GST control)"},
      {"sequence": "ATCACA", "binding signal": "1.06 fold enrichment (6-mer frequency, TF over GST control)"},
      {"sequence": "CCTACC", "binding signal": "1.21 fold enrichment (6-mer frequency, TF over GST control)"},
      {"sequence": "TGCTGA", "binding signal": "1.11 fold enrichment (6-mer frequency, TF over GST control)"},
      {"sequence": "TGCAAT", "binding signal": "1.18 fold enrichment (6-mer frequency, TF over GST control)"},
      {"sequence": "TGTATA", "binding signal": "1.08 fold enrichment (6-mer frequency, TF over GST control)"},
      {"sequence": "GGCTTA", "binding signal": "1.05 fold enrichment (6-mer frequency, TF over GST control)"},
      {"sequence": "AAAGGG", "binding signal": "1.21 fold enrichment (6-mer frequency, TF over GST control)"},
      {"sequence": "GCCTCC", "binding signal": "1.29 fold enrichment (6-mer frequency, TF over GST control)"},
      {"sequence": "GATATC", "binding signal": "1.55 fold enrichment (6-mer frequency, TF over GST control)"},
      {"sequence": "TACCCA", "binding signal": "1.01 fold enrichment (6-mer frequency, TF over GST control)"},
      {"sequence": "CTGACC", "binding signal": "1.4 fold enrichment (6-mer frequency, TF over GST control)"},
      {"sequence": "CCATCA", "binding signal": "1.26 fold enrichment (6-mer frequency, TF over GST control)"},
      {"sequence": "TACGTC", "binding signal": "1.19 fold enrichment (6-mer frequency, TF over GST control)"},
      {"sequence": "ATACGT", "binding signal": "1.12 fold enrichment (6-mer frequency, TF over GST control)"},
      {"sequence": "GGATAT", "binding signal": "1.61 fold enrichment (6-mer frequency, TF over GST control)"},
      {"sequence": "GGTCTA", "binding signal": "1.12 fold enrichment (6-mer frequency, TF over GST control)"}
    ]}
  ]
}
